# An excerpt weighted towards active compounds, which were near 19% of everything screened.
# TDP1 cell CPT: DT40-hTDP1 cell growth loss with CPT. chicken DT40 Tdp1-/-;hTDP1 cells + 20 nM CPT, ATP luminescence, 48 h. Potency, µM (titrated, usually from 46.2 µM), inactives show at the top dose activity change, negative = growth inhibition, most hits filed as inhibitors. 420,000 tested, 12% active; also: potency is read from the fitted curve at half-maximal effect; % is scaled to controls: 0 for no effect and ±100 for the full control effect; nearly all actives have a fitted effect of over 55% in size
#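 Chicken DT40 Tdp1-/- cells stably complemented with human TDP1 were seeded at 400 cells/well in medium containing 20 nM camptothecin, exposed to pin-transferred compounds, and grown at 37 °C for at least 48 hr. Viability was read as ATP luminescence.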
# IL-1B inflam inh: blocks inflammasome-driven IL-1 beta release. 360,000 tested, 4.7% active. THP-1 LPS/ATP IL-1B secretion, AlphaLISA, 16 h; active compounds read low. AID 743279. activity change, % at 57.5 µM; in the data active = activity change below about -50%; inconclusive = mostly about -30% to -49%; also: % is scaled to controls: 0 for no effect and ±100 for the full control effect
#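 THP-1 cells pretreated 1 hr with compounds (up to 57.5 uM final), then stimulated with LPS (250 ng/mL final) plus ATP (1.25 mM final); secreted IL-1B measured by AlphaLISA after 16 hr, decreased signal indicating inhibition.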
# HepG2 viability: kills HepG2 cells in TGF-b inhibitor counter-screen; Potency, µM (highest dose often 46.1 µM), for inactives: at the top dose activity change, negative = cytotoxicity, usual class: cytotoxic; HepG2 CAGA-GFP viability, ATP luminescence, 18 h; 410,000 tested, 0.76% active; also: potency is read from the fitted curve at half-maximal effect
#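 CellTiter-Glo luminescence gave cytotoxicity after 18 hours at 37 degrees C. The cells were HepG2 CAGA-GFP in 1% FBS DMEM, stimulated with 500 pg/mL TGF-beta after compound addition. %Activity was normalised to no-cell wells (complete cell-killing) and DMSO (no toxicity), and curves were fitted and classified.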
# TDP1 cell noCPT: qHTS for Inhibitors of human tyrosyl-DNA phosphodiesterase 1 (TDP1): qHTS in cells in absence of CPT; AID 686978, 2013; DT40 Tdp1-/- hTDP1 cells, no CPT, ATP luminescence, 48 h; Potency, µM (doses to about 46.2 µM), for the others: at the highest dose activity change, negative = growth inhibition, usual class: inhibitors; 420,000 tested, 15% active; also: potency is read from the fitted curve at half-maximal effect; % is scaled to controls: 0 for no effect and ±100 for the full control effect; nearly all actives have a fitted effect of over 55% in size
#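 Camptothecin absent (DMSO only). Human TDP1-complemented DT40 knockout cells, 400 cells/well, 37 °C for minimum 48 hr; ATP measured via CellTiter-Glo, 30 min dark incubation, luminescence.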
# TGFb inhibitor: blocks TGF-b signaling; HepG2 CAGA-GFP TGF-b/SMAD3 reporter, GFP fluorescence, 18 h; TGF-beta stimulated, 500 pg/mL final; Potency, µM (titrated, usually from 46.1 µM), for the others: at the top dose activity, negative = inhibition, hits mostly inhibitors; 410,000 tested, 1.2% active; also: potency is read from the fitted curve at half-maximal effect; % is scaled to controls: 0 for no effect and ±100 for the full control effect; nearly all actives have a fitted effect of over 65% in size
#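 First, reporter cells (HEPG2 CAGA-GFP) rested 2 h at 37 degrees C. Next, compounds were pinned in and TGF-beta added to 500 pg/mL final. After 18 h, GFP was imaged per cell and summed per well.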
# ASM inhibitor: blocks human secretory acid sphingomyelinase; Potency, µM (titrated, usually from 57.5 µM), for the others: at the top dose activity change, negative = inhibition, actives largely listed as inhibitors; 340,000 tested, 0.006% active; placental ASM, HMU-PC fluorogenic substrate, 60 min; P17405; AID 504937; also: potency is read from the fitted curve at half-maximal effect
# Target sequence (P17405 47-631 limits assumed): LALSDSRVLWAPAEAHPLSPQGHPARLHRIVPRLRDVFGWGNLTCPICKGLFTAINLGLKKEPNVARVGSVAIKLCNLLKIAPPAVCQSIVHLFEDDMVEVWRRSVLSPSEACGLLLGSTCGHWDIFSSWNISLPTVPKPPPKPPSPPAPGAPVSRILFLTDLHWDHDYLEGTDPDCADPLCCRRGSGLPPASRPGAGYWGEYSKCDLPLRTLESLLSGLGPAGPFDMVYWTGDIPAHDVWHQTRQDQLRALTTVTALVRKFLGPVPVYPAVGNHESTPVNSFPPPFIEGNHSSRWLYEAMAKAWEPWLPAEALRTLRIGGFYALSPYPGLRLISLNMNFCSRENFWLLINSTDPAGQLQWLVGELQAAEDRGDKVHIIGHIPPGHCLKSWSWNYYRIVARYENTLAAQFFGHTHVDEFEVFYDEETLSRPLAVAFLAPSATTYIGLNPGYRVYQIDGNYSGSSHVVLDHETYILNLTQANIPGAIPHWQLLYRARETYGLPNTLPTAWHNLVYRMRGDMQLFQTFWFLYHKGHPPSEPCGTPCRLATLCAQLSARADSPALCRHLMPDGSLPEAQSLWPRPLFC
#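 Steps: dispense placental human ASM, pin compound, wait 10 min at room temperature, add HMU-PC0 substrate at 9 uM final, incubate 60 min at 37 °C, add stop solution raising pH to 10, read fluorescence.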
# * marks the source's active call; other numbers are inactive results; i = inactive; ? = inconclusive; · = no result shown. Unless noted, calls follow the shape of the dose curve; as a rule, active = well fitted curve in the direction sought with a large enough effect; inconclusive = small, poorly fitted or top-dose-only effect, or another doubt; inactive = no such curve, though single readings can be large; an effect the other way counts as inactive or inconclusive.
SMILES,TDP1 cell CPT,IL-1B inflam inh,HepG2 viability,TDP1 cell noCPT,TGFb inhibitor,ASM inhibitor
OCC1(Cc2cccc(Cl)c2)CCCN(Cc2ccc(F)c(F)c2)C1 (stereo not drawn),23.1µM*,-55.3*,-0.8%,?,-18.2%,-0.3%
COc1ccc(/C=C2\CCC(C3CCCC3)C2=O)c(OC)c1OC (stereo not drawn),?,-8.3,-7.0%,18.4µM*,3.0%,-8.8%
CCOC(=O)c1c(C)[nH]c2cc(Br)c(O)cc12,?,-8.9,-21.4%,-8.6%,-0.2%,-7.2%
CCC(C(=O)n1cccc1C#N)c1ccccc1C (stereo not drawn),2.3%,0.0,-11.0%,-9.5%,-24.9%,-1.3%
Cc1cc(C(=O)CSc2nnnn2C)c(C)n1-c1cccc(F)c1,?,-12.2,-22.8%,9.2µM*,-22.6%,-1.6%
CCC1Oc2ccc(C)cc2N(CC(=O)N(Cc2ccc(C)o2)C2CC(C)(C)NC(C)(C)C2)C1=O (stereo not drawn),18.4µM*,·,12.6µM*,?,?,-1.5%
Cc1cccc(C)c1OCC(=O)N1CCc2ccccc2C1,?,-81.9*,-9.5%,?,-17.7%,2.0%
CN(C)S(=O)(=O)c1cccc(NC(=S)N/N=C/c2cc(Br)ccc2O)c1,2.59µM*,-72.7*,-37.4%,3.66µM*,?,170.2%
O=C1c2ccccc2-c2n[nH]c3cccc1c23,8.91µM*,-77.1*,-15.2%,21.1µM*,-20.3%,58.1%
CC(=O)c1ccc(NC(=O)CN2C(=O)CCC2=O)cc1,19.4%,-1.5,-3.8%,-3.7%,-23.7%,0.0%
CCOC(=O)c1ccc(NC(=O)CCc2nc(-c3cccc(C)c3)no2)cc1,?,?,-25.3%,16.4µM*,0.0%,-15.8%
CCCCCN1C(C(=O)c2ccccc2)=C(NC(C)=O)c2ccccc2S1(=O)=O,16.4µM*,·,-10.7%,18.4µM*,?,·
COc1ccc(CC(=O)NCCS(=O)(=O)N2CCN(c3ccccc3)CC2)cc1,-21.6%,6.7,2.4%,-14.0%,11.8%,0.1%
Cc1nn(CCCC(=O)NCc2cccc(F)c2)c(=O)c2nn(-c3ccccc3)c(C)c12,?,·,-14.6%,?,-41.1%,·
COc1ccc(NC(=O)c2cc3ccccc3cc2O)cc1,?,-98.9*,-71.4%,?,?,-5.2%
Cc1cc(C)c2cc(C#N)c(NCCOC(=O)c3ccccc3C)nc2c1,-0.9%,-60.4*,-0.1%,?,-6.2%,287.4%
Cc1ccccc1CN1C(=O)c2ccccc2Sc2ccc(C(=O)NCCN3CCOCC3)cc21,?,-24.8,-13.8%,23.1µM*,-20.8%,-0.7%
Cc1ccccc1-c1cc(N(C)C)ncn1,-9.9%,·,·,-0.9%,·,·
CCOC(=O)Cn1c(CN2CCc3ccccc3C2)nc2c1c(=O)n(C)c(=O)n2C,4.11µM*,39.9,-19.8%,4.61µM*,?,4.9%
O=C(NC1CCN(S(=O)(=O)c2ccccc2)CC1)c1cccc(F)c1,1.6%,-9.2,-23.6%,-9.0%,-12.0%,-1.9%
COC(=O)CNC(=O)CSc1nc2sccc2c(=O)n1-c1ccccc1,5.4%,0.9,5.5%,5.9%,0.2%,-2.1%
COc1ccccc1C(=O)Nc1nc2cc3c(cc2s1)OCO3,?,0.0,-25.1%,-6.1%,-13.4%,9.5%
COc1cccc(CN2CCC2(C)C(=O)Nc2cccc(NS(C)(=O)=O)c2)c1OC (stereo not drawn),18.4µM*,-5.4,-26.9%,23.1µM*,-5.2%,·
N#CCC1(O)C(=O)N(Cc2ccccc2)c2ccccc21 (stereo not drawn),-16.4%,22.5,·,0.9%,·,·
COc1c(C)cc(C(=O)C2CCCN(C(=O)c3snnc3C)C2)cc1C (stereo not drawn),18.4%,9.0,4.8%,-17.4%,7.8%,1.7%
CC(OC(=O)C1=COCCO1)C(=O)NC1CCCCC1C (stereo not drawn),-6.5%,7.3,-21.0%,-16.7%,0.9%,2.6%
